Assay results from the supplement of paper PMC11001985.
Values without a mark were called inactive.

Sequence of UniProt Q13813 (Q13813 whole entry): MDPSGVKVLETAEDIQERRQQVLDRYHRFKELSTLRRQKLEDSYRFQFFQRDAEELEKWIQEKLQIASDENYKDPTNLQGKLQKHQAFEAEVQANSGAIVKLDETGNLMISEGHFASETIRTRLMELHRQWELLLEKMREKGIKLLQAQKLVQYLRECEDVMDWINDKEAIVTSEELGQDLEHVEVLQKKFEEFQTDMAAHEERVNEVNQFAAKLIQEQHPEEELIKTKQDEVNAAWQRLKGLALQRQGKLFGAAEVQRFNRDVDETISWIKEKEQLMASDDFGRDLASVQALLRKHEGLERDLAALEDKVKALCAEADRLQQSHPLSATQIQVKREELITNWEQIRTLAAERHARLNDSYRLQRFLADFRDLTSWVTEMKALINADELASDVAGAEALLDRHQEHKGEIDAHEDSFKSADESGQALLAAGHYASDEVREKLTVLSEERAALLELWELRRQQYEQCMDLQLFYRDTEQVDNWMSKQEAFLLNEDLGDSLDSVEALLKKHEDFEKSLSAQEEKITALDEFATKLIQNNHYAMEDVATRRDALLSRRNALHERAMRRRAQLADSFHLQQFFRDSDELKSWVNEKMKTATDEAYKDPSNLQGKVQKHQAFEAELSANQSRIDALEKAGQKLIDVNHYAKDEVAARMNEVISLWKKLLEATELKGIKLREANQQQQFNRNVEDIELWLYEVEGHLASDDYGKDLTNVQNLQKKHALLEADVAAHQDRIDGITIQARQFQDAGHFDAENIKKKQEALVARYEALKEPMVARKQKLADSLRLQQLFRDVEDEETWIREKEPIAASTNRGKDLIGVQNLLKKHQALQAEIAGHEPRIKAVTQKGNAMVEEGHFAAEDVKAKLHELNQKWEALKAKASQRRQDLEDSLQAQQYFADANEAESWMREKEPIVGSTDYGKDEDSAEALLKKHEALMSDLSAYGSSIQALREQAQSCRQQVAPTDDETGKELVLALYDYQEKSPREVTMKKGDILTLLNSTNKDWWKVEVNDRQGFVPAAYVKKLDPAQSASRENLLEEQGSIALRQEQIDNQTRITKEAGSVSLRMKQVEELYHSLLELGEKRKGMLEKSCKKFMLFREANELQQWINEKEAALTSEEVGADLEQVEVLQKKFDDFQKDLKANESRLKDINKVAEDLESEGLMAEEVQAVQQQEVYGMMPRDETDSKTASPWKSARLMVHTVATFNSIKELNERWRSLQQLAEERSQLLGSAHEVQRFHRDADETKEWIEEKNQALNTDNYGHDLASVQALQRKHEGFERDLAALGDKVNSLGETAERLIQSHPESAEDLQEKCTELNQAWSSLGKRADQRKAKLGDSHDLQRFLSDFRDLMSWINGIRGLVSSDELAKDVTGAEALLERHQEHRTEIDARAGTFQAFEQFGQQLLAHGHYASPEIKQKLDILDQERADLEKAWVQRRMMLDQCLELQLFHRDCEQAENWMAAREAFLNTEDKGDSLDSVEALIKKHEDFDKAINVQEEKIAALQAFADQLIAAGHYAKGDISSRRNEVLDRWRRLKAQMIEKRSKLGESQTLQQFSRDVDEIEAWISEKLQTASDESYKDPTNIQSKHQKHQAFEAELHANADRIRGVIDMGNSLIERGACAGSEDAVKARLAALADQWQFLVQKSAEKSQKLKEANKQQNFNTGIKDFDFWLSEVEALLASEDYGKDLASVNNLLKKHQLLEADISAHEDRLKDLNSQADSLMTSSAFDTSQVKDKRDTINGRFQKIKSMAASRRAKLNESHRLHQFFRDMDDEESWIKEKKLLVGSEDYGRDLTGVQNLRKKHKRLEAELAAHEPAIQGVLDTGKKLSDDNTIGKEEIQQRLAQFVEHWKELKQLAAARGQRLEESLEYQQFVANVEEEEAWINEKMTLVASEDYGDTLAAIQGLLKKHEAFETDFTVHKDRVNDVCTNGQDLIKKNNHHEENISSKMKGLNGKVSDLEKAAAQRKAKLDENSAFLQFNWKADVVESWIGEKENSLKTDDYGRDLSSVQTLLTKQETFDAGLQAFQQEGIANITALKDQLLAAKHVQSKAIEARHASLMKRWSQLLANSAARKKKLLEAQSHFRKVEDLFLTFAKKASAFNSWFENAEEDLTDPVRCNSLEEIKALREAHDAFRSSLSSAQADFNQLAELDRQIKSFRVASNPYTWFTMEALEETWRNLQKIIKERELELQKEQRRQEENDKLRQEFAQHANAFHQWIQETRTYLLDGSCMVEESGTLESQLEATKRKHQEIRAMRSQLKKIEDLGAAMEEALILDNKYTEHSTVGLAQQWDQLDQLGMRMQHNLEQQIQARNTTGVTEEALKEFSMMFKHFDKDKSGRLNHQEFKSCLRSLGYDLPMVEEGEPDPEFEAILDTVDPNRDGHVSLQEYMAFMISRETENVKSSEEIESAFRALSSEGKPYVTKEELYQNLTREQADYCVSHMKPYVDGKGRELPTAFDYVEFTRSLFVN
Sequence of UniProt P28827 (P28827 whole entry): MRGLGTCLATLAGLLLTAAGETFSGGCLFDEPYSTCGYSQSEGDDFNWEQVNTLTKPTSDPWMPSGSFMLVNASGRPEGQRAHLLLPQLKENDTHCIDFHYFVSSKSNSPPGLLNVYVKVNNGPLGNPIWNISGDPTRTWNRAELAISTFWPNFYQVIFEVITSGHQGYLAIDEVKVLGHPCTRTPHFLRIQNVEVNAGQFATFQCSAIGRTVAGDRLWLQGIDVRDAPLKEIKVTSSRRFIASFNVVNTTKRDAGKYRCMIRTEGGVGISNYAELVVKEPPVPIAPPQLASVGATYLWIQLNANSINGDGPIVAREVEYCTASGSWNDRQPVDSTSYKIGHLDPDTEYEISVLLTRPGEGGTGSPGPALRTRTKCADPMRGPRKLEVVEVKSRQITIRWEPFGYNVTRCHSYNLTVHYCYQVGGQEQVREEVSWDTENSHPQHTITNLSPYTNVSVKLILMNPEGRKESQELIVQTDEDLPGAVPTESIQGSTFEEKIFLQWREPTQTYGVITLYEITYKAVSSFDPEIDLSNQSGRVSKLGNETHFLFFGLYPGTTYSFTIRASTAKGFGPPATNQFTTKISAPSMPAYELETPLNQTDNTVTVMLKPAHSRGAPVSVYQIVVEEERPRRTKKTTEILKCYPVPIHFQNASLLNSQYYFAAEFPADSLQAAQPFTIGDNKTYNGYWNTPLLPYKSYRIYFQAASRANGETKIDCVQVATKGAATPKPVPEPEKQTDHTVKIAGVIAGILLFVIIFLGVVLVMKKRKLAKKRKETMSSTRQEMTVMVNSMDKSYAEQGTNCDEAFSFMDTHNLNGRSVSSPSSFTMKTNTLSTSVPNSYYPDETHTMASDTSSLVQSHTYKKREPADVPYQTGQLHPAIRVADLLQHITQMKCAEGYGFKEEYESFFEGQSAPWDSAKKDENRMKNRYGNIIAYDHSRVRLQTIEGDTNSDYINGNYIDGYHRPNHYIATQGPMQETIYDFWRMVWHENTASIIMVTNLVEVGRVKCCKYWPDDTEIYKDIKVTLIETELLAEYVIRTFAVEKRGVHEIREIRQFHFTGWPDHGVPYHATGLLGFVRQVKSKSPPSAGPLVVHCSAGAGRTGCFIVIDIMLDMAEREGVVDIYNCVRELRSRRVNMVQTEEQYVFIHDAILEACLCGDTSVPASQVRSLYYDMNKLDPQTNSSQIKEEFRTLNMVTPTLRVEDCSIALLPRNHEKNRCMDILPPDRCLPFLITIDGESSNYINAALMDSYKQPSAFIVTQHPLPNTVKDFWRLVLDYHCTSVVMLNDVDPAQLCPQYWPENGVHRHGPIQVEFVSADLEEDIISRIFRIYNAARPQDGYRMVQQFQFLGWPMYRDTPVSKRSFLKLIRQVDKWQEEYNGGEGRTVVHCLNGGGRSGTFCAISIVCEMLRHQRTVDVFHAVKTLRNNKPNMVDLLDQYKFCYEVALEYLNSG
Sequence of UniProt P53007 (P53007 whole entry, looked up): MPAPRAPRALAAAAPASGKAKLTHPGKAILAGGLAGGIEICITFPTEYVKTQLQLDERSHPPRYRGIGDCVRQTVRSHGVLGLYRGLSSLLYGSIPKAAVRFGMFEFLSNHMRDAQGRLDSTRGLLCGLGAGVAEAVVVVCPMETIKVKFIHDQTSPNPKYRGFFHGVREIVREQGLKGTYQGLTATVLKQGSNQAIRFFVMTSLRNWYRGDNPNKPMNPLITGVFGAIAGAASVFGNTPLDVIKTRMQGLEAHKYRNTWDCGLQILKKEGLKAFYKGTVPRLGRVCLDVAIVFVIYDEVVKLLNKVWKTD
Sequence of UniProt Q9Y3C8 (Q9Y3C8 whole entry): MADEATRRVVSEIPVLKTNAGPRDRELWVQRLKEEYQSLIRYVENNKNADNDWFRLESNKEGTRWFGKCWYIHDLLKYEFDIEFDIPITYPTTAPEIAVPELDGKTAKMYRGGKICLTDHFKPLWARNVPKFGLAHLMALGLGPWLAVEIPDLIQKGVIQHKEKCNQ
Sequence of UniProt P78371 (P78371 whole entry): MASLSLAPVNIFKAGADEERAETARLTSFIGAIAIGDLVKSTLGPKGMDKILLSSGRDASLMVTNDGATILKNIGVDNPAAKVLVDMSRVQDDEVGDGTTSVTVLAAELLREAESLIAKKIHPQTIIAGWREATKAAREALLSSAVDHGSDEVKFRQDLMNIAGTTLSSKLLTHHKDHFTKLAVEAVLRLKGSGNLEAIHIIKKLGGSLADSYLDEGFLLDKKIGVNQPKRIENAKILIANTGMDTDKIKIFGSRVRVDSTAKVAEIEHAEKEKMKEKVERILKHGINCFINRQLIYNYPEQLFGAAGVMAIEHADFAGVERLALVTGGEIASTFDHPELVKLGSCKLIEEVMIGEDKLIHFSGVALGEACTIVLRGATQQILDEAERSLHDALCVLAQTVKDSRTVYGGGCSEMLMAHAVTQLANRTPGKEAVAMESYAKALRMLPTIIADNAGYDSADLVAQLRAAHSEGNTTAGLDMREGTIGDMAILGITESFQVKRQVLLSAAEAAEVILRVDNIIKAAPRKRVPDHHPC
Sequence of UniProt P09382 (P09382 whole entry): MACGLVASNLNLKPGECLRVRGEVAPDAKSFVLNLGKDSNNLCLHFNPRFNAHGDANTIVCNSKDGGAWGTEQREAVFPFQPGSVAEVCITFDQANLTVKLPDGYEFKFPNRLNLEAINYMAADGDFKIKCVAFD

These targets were tested with C#CCNC(=O)CCSSCCC(=O)NCCc1ccc(C=O)c(C=O)c1 (assay: lysine labeling ratio R10:1 (500 µM / 50 µM probe), SILAC-ABPP in living cells; higher = lower intrinsic lysine reactivity toward the probe, active = 2 or less). Conditions: HeLa; probe concentrations 500 vs 50 µM.
How it was run: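 With forward and reverse label swaps, light and heavy SILAC HeLa cells, alive and in PBS at room temperature, were exposed to either 500 µM or 50 µM of an alkyne-tagged lysine probe bearing a disulfide link. After mixing, lysates were clicked to biotin-azide, cut with trypsin, pulled down on neutravidin, freed with DTT, alkylated and analysed on a TIMS-TOF Pro by LC-MS/MS. The per-lysine value R is the median over forward and reverse replicates of the filtered median high-probe/low-probe MS1 peptide ratio. It is capped at 20.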
“ITGA2 (lysine site: K718) (UniProt P17301)” was tested, and the “lysine labeling ratio R10:1” value was 2.51.
In the case of “UFC1 (lysine site: K33) (UniProt Q9Y3C8)”, the “lysine labeling ratio R10:1” value is reported as 3.81.
With “FRAS1 (lysine site: K1164) (UniProt Q86XX4)” the “lysine labeling ratio R10:1” value was 1.34 (active).
With “SPTAN1 (lysine site: K1432) (UniProt Q13813)” the “lysine labeling ratio R10:1” value was 0.77 (active).
With “SUB1 (lysine site: K39) (UniProt P53999)” the “lysine labeling ratio R10:1” value was 1.42 (active).
UniProt Q92729 (lysine site: K440) was tested, and the “lysine labeling ratio R10:1” value was 1.22 (active).
For “LGALS1 (lysine site: K64) (UniProt P09382)”, the “lysine labeling ratio R10:1” value was 3.47.
For “SPTBN1 (lysine site: K1815) (UniProt Q01082)”, the “lysine labeling ratio R10:1” value was 2.56.
In the case of “PTPRM (lysine site: K375) (UniProt P28827)”, the “lysine labeling ratio R10:1” value is reported as 5.3.
“SPTAN1 (lysine site: K30) (UniProt Q13813)” was tested, and the “lysine labeling ratio R10:1” value was 5.74.
For “CCT2 (lysine site: K154) (UniProt P78371)”, the “lysine labeling ratio R10:1” value was 3.78.
In the case of “PA2G4 (lysine site: K287) (UniProt Q9UQ80)”, the “lysine labeling ratio R10:1” value is reported as 0.997 (active).
“SLC25A1 (lysine site: K160) (UniProt P53007)” was tested, and the “lysine labeling ratio R10:1” value was 2.79.
For “APOO (lysine site: K51) (UniProt Q9BUR5)”, the “lysine labeling ratio R10:1” value was 0.799 (active).
In the case of “KIAA1549 (lysine site: K1262) (UniProt Q9HCM3)”, the “lysine labeling ratio R10:1” value is reported as 0.805 (active).
For “ALDOA (lysine site: K330) (UniProt P04075)”, the “lysine labeling ratio R10:1” value was 2.76.
In the case of “PGK1 (lysine site: K361) (UniProt P00558)”, the “lysine labeling ratio R10:1” value is reported as 3.45.
